We go through nine compounds from PubChem BioAssay (Tox21).

Experiment [1] can be described thus: qHTS assay to identify small molecule antagonists of the estrogen related receptor (ERR) signaling pathway from Tox21 library - cell viability counter screen (AID 1224834). Also: nearly all actives have a fitted effect of over 30% in size. Also: potency is read from the fitted curve at half-maximal effect. In outline: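 In this quantitative HTS format, ERR cells receive compounds in DMSO and are incubated for 17.5 h at 37 C. Live-cell protease activity is then detected with CellTiter-Fluor.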
Background: Quantitative high-throughput screening tests each substance at several concentrations.

Experiment [2] can be described thus: qHTS assay to identify small molecule agonists of the constitutive androstane receptor (CAR) signaling pathway - cell viability counter screen (AID 1224836). Also: % is scaled to controls: 0 for no effect and ±100 for the full control effect; nearly all actives have a fitted effect of over 45% in size. In outline:
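Using CellTiter-Fluor, viability of HepG2 cells harbouring hCAR and CYP2B6-2.2kb was measured following 23 h incubation with a 15-concentration compound series plus PK11195 (0.75 uM final).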

Experiment [3] can be described thus: qHTS assay to identify small molecule antagonists of the constitutive androstane receptor (CAR) signaling pathway - cell viability counter screen (AID 1224837). Also: nearly all actives have a fitted effect of over 45% in size. Also: potency is read from the fitted curve at half-maximal effect. Summed up:
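In quantitative HTS format, compounds at 15 concentrations were applied to HepG2 cells double-transfected with hCAR and CYP2B6-2.2kb under 50 nM CITCO stimulation; live-cell protease activity was read after 23 hr via CellTiter-Fluor.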

Experiment [4] deals with Nuclear receptor subfamily 1 group I member 3 (Homo sapiens) (UniProt Q14994). The experiment is described as follows: qHTS assay to identify small molecule antagonists of the constitutive androstane receptor (CAR) signaling pathway (AID 1224838). Also: % is scaled to controls: 0 for no effect and ±100 for the full control effect; nearly all actives have a fitted effect of over 40% in size. Summed up:
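CITCO-stimulated (50 nM final) HepG2 cells stably transfected with hCAR and CYP2B6-2.2kb luciferase were exposed to compounds at 15 concentrations for 24 h at 37 C/5% CO2. A luciferase reagent was added and luminescence recorded after 30 min.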

Experiment [5] can be described thus: qHTS assay to identify small molecule antagonists of the estrogen related receptor signaling pathway with the pleiotropic PPARgamma coactivator (PGC) from Tox21 10K library - cell viability counter screen (AID 1224840; active = well fitted cell-killing curve with a large enough effect in the repeat runs, not every such curve was filed as active; also: % is scaled to controls: 0 for no effect and ±100 for the full control effect; nearly all actives have a fitted effect of over 40% in size). Summed up: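 Viability counter screen, PGC/ERR cells: 17.5 h compound exposure at 37 C, CellTiter-Fluor fluorescence endpoint.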
Experiment [6] can be described thus: qHTS assay to identify small molecule antagonists of the estrogen related receptor signaling pathway with the pleiotropic PPARgamma coactivator (PGC) from Tox21 10K library (AID 1224841; call rule not given here; also: % is scaled to controls: 0 for no effect and ±100 for the full control effect; actives are mostly falling curves and most rising ones were filed inactive; nearly all actives have a fitted effect of over 50% in size). In outline: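 In the PGC/ERR line, DMSO solutions of test chemicals are pin-delivered to 2,000 cells/well six hours after dispensing. Following eighteen hours' incubation, One-Glo reagent is added and luminescence recorded.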

A short description of experiment [7]: qHTS assay to identify small molecule agonists of the estrogen related receptor signaling pathway with the pleiotropic PPARgamma coactivator (PGC) from Tox21 10K library (AID 1224842). Also: % is scaled to controls: 0 for no effect and ±100 for the full control effect; nearly all actives have a fitted effect of over 15% in size. Summed up: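 Luminescence from One-Glo (30 min, room temperature) measured after PGC/ERR cells had 18 h at 37 C with pinned compound (23 nL in DMSO). Cells had been seeded at 2,000 per well and pre-incubated 6 h.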

Experiment [8] in a line: qHTS assay to identify small molecule agonists of the hypoxia (HIF-1) signaling pathway - cell viability counter screen (AID 1224844; calls by dose curve; also: % is scaled to controls: 0 for no effect and ±100 for the full control effect; nearly all actives have a fitted effect of over 50% in size). In outline: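 Same wells as the HIF-1 reporter screen; ME-180 cells carrying HRE-bla, 17 hr treatment at 37C; CellTiter-Glo luminescence read after 30 min at room temperature.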
Experiment [9] can be described thus: qHTS assay to identify small molecule agonists of the hypoxia (HIF-1) signaling pathway (AID 1224846; active = well fitted activation curve with a large enough effect in the signal ratio in the repeat runs, not every such curve was filed as active; the % refers to the signal ratio; also: % is scaled to controls: 0 for no effect and ±100 for the full control effect). Summed up:
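In ME-180 cells bearing an HRE-bla construct, 17 h treatment with DMSO-dissolved compounds at 37C was followed by CCF4-AM loading to quantify reporter induction.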

A short description of experiment [10]: qHTS assay to identify small molecule antagonists of the estrogen related receptor (ERR) signaling pathway from Tox21 library (AID 1224848). Also: potency is read from the fitted curve at half-maximal effect; nearly all actives have a fitted effect of over 50% in size. In outline: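 Luciferase luminescence (ONE-Glo, 30 min room temperature) was the read-out. Cells of the NTP-supplied ERR line, 2,000 per well, were given 6 h at 37 C before compound addition in DMSO and 18 h exposure at 37 C.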

A short description of experiment [11]: qHTS assay to identify small molecule agonists of the estrogen related receptor (ERR) signaling pathway from Tox21 library (AID 1224849; calls by dose curve; also: % is scaled to controls: 0 for no effect and ±100 for the full control effect; nearly all actives have a fitted effect of over 15% in size). As to conditions: ERR reporter cell line, ONE-Glo luciferase, 18 h; at 92.4 µM (top of the series) unless noted. In outline: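 Reporter cells (ERR, NTP source) treated with Tox21 10K compounds 18 h, 37 C. Readout: ONE-Glo luminescence, 30 min RT.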

The nature of experiment [12]: qHTS RealTime-Glo MT Cell Viability Assay in HEK293 cells - 32 hour (AID 1224868). Also: nearly all actives have a fitted effect of over 50% in size. Also: potency is read from the fitted curve at half-maximal effect. In outline: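 HEK293 cells seeded with NanoLuc/prosubstrate reagent, rested 5 h at 37 C, then dosed and kept at 37 C up to 40 h. Nonlytic real-time luminescence from viable cells read at 0, 8, 16, 24, 32 and 40 h.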
In experiment [13] the target is Luciferin 4-monooxygenase (Photinus pyralis) (UniProt P08659). In words: qHTS assay to identify small molecule inhibitors of firefly luciferase (AID 1224835). Also: % is scaled to controls: 0 for no effect and ±100 for the full control effect; nearly all actives have a fitted effect of over 25% in size. Summed up:
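Inhibition of purified Photinus luciferase is measured by luminescence. Substrate levels (D-luciferin, ATP) sit at their KM values. Each compound is tested in a concentration series.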

Experiment [14] addresses Thyrotropin receptor (Homo sapiens) (UniProt P16473). The experiment is described as follows: qHTS assay to identify small molecule agonists of the thyroid stimulating hormone receptor (TSHR) signaling pathway (AID 1224843; calls by dose curve; also: % is scaled to controls: 0 for no effect and ±100 for the full control effect; nearly all actives have a fitted effect of over 45% in size). In outline: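 Agonist activity read as cAMP rise via d2/cryptate HTRF competition, 1 h room-temperature detection, in HEK293 cells expressing TSHR. Fifteen-point titrations, each run in triplicate, with a 30 min room-temperature incubation beforehand.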

Experiment [15] is described as follows: qHTS assay to identify small molecule agonists of H2AX (AID 1224845; active = well fitted activation curve with a large enough effect in the signal ratio in the repeat runs, not every such curve was filed as active; the % refers to the signal ratio; also: % is scaled to controls: 0 for no effect and ±100 for the full control effect). Summed up: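 Phospho-H2AX Ser139 measured by HTRF (ex 320 nm; em 665 and 620 nm) after 24 hr antibody incubation. Compounds, 15 concentrations, 0.76% DMSO, were applied to CHO-K1 cells for 3hr at 37C before lysis.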
Experiment [16] is described as follows: qHTS assay to identify small molecule agonists of H2AX - cell viability counter screen (AID 1224847; calls by dose curve; also: top concentration of the series differs between compounds; % is scaled to controls: 0 for no effect and ±100 for the full control effect; nearly all actives have a fitted effect of over 30% in size). In outline: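 Quantitative HTS viability measurement: CHO-K1 wild-type cells in serum (10% FBS) medium, short 3 hr drug exposure at 37C with 0.76% DMSO, CellTiter-Glo luminescent detection.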
Experiment [17] in a line: A CellTox Green Cytotoxicity Assay to monitor cytotoxicity in HEK293 cells - 0 hour (AID 1224869). Summed up: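 Homogeneous no-lysis format: HEK293 cell suspension mixed with CellTox Green reagent, seeded, incubated 5 h at 37 C/5% CO2, then dosed by pintool with compound in DMSO.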
Experiment [18] can be described thus: qHTS RealTime-Glo MT Cell Viability Assay in HepG2 cells - 40 hour (AID 1224870). Summed up: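 Real-time viability: cells seeded at 600 per well together with NanoLuc and cell-permeant prosubstrate, compounds added after 5 h incubation. Luminescence tracked at 0, 8, 16, 24, 32 and 40 h of exposure.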
Experiment [19] concerns the target Nuclear receptor subfamily 1 group I member 3 (Homo sapiens) (UniProt Q14994). The experiment is described as follows: qHTS assay to identify small molecule agonists of the constitutive androstane receptor (CAR) signaling pathway (AID 1224839).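 Also: HepG2 cells stably carrying human CAR and a CYP2B6 luciferase reporter; % is scaled to controls: 0 for no effect and ±100 for the full control effect; nearly all actives have a fitted effect of over 15% in size.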 Summed up:
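Double-stable HepG2 cells (hCAR, CYP2B6-2.2kb) seeded 4 h before compound addition. Exposure 24 h with 0.75 uM PK11195 final. Luciferase detected by ONE-Glo.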

Experiment [20] can be described thus: qHTS RealTime-Glo MT Cell Viability Assay in HepG2 cells - 24 hour (AID 1224867). Also: nearly all actives have a fitted effect of over 50% in size. Also: potency is read from the fitted curve at half-maximal effect. In outline: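 HepG2 cells (600/well) were dispensed with RealTime-Glo reagents, incubated 5 h at 37 °C, then treated with compounds in DMSO for up to 40 h. Nonlytic NanoLuc luminescence reflecting viable cells was read at each stated time point.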

Unmarked numbers belong to inactive results. Results filed as inconclusive are left out. Calls of active or inactive are those of the source. Unless noted, calls follow the shape of the dose curve; as a rule, active = well fitted curve in the direction sought with a large enough effect in the repeat runs; inconclusive = weak or mixed curves; inactive = no such curve, though single readings can be large; an effect the other way counts as inactive or inconclusive.

Chain of Nuclear receptor subfamily 1 group I member 3 (Homo sapiens) (Q14994 whole entry, looked up): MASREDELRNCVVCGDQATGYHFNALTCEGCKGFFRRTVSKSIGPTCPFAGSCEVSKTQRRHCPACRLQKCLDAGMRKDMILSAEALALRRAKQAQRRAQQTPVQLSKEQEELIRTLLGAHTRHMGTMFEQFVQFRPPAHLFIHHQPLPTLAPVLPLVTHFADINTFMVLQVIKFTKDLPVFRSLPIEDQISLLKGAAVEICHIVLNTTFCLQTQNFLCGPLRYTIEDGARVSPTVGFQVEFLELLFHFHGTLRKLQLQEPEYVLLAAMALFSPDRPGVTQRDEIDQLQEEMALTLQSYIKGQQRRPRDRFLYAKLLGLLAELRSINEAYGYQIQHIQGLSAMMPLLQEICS
Chain of Luciferin 4-monooxygenase (Photinus pyralis) (P08659 whole entry, looked up): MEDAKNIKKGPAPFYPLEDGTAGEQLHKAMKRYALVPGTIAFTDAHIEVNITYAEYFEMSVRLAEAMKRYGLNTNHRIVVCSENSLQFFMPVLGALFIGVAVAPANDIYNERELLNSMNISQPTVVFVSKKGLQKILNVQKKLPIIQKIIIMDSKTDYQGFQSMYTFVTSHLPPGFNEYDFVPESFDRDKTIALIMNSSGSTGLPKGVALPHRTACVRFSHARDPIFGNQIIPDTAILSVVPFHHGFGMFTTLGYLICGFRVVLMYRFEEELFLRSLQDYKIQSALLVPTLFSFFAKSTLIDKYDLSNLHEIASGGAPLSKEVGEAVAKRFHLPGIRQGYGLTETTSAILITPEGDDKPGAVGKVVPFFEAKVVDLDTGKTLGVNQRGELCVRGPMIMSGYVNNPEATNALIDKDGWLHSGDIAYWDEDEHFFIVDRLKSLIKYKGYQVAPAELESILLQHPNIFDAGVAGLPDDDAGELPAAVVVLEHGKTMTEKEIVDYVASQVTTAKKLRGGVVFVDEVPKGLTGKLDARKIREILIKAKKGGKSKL
Chain of Thyrotropin receptor (Homo sapiens) (P16473 whole entry, looked up): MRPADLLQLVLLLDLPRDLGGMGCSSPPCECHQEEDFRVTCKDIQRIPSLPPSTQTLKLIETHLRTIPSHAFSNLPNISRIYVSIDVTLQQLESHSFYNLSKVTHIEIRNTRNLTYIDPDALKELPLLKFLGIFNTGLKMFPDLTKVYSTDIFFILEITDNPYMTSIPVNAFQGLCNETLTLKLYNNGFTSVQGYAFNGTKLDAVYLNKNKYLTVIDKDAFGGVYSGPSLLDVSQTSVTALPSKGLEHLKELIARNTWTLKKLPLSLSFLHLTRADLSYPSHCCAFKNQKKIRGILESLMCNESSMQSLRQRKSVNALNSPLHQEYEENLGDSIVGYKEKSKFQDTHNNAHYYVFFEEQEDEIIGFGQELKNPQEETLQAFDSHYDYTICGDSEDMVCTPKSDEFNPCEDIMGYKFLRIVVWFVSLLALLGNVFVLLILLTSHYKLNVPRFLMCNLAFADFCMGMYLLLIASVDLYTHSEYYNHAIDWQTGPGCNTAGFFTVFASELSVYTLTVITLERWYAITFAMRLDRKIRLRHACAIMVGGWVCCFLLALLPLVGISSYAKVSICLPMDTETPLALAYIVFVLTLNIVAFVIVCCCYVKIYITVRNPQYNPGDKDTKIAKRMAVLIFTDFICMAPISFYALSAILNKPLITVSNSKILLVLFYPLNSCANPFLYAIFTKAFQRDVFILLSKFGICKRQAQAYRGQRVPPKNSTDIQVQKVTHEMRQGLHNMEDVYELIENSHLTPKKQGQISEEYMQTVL

For the compound `CCOC(=O)[C@@H](C)Oc1ccc(Oc2nc3ccc(Cl)cc3o2)cc1`, the Potency result in [1], in experiment [2], in [3], in experiment [4], in experiment [5] and in experiment [6] was “inactive” throughout. Besides, the Potency entry in experiment [7] and in experiment [8] was “inactive” each time. The compound was called inactive in experiment [9]. The Potency in experiment [10] is 48.6 µM (active); in [12], 21.9 µM (active). Besides, the activity change, positive = activation in [11] is -39.1%.

Turning to `Cc1ccccc1N1C(=O)c2cc(S(N)(=O)=O)c(Cl)cc2NC1C` (configuration not stated), the Potency entry in experiment [1], in experiment [13], in [2], in [3], in [5] and in experiment [14] was “inactive” in each case. Besides, the Potency result in [15], in experiment [16], in experiment [12], in experiment [17] and in experiment [18] was “inactive” throughout.

With `CCc1nn(CCCN2CCN(c3cccc(Cl)c3)CC2)c(=O)n1CCOc1ccccc1`, the figures for the Potency in [1], in experiment [20] and in experiment [12] were 29.8 µM (active), 23.9 µM (active) and 8.49 µM (active), respectively. Also, the Potency entry in experiment [13], in [3], in experiment [4], in experiment [19], in experiment [14] and in [15] was “inactive” throughout. The Potency entry in experiment [17] was “inactive”. Further, in [9], the compound was called inactive.

As for `CCn1cc(C(=O)O)c(=O)c2cc(F)c(N3CCNCC3)nc21`, the Potency result in experiment [1], in experiment [13], in [2], in experiment [3], in experiment [5] and in experiment [14] was “inactive” each time. Moreover, the Potency result in [8], in [15], in [16], in experiment [20], in experiment [12] and in [17] was “inactive” throughout. In experiment [18], the Potency entry is “inactive”.

Regarding `CC(=O)Nc1ccc(N)cc1`, the Potency entry in experiment [1], in experiment [13], in [2], in [3], in [14] and in [15] was “inactive” in each case. The Potency entry in [16], in experiment [20], in [12], in experiment [17] and in experiment [18] was “inactive” in each case. In experiment [9], the result was inactive.

As to `CCC(=O)OC/C=C/c1ccccc1`, the Potency entry in [1], in experiment [2], in experiment [3], in [4], in experiment [19] and in [5] was “inactive” each time. Further, the Potency entry in experiment [8], in [15], in [16], in [20], in experiment [12] and in [18] was “inactive” each time. In [9], the call was inactive.

For the compound `CCNC(=O)N1CCN(CCCC(c2ccc(F)cc2)c2ccc(F)cc2)CC1`, the Potency in [1] was 18.8 µM (active); in experiment [3], 21.1 µM (active); in experiment [10], 7.5 µM (active); in experiment [12] it was 16.9 µM (active). In addition, the Potency entry in experiment [13], in experiment [4], in [7], in [8], in experiment [15] and in [16] was “inactive” each time. Moreover, the Potency entry in [20], in experiment [17] and in [18] was “inactive” throughout. In addition, the activity change, positive = activation in [11] is -50.1% [at 42.5 µM].

Turning to `CO[Si](C)(OC)OC`, the Potency entry in experiment [1], in experiment [13], in experiment [2], in experiment [3], in [14] and in experiment [15] was “inactive” in each case. Moreover, the Potency result in [20], in experiment [12], in experiment [17] and in experiment [18] was “inactive” in each case. For the same compound, the compound was classed as inactive in experiment [9].

Regarding `O=C(Nc1ccc([N+](=O)[O-])cc1)Nc1ccc([N+](=O)[O-])cc1`, the Potency result in experiment [1], in experiment [13], in experiment [2], in experiment [3], in experiment [5] and in experiment [14] was “inactive” in each case. The Potency entry in experiment [15] and in experiment [18] was “inactive” each time. Moreover, in experiment [9], the result was inactive. Moreover, the Potency in experiment [12] was 7.56 µM (active).
